Screen size: about 290,000 compounds; about 150 (0.052%) were called active. Many of the other results were omitted from the sample, so actives are more common in it than they were. Results with a measured potency or affinity are listed apart. A number with no mark means an inactive call.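 The calls were made as follows: active = inhibition of at least 50% with at least 30 cells and total cytoplasm GFP at most 10,000,000; inconclusive = under 30 cells or total GFP of 10,000,000 plus; inactive = the rest.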

The values below come from PubChem BioAssay AID2058 (Sanford-Burnham Center for Chemical Genomics, 2009).

The assay deals with G-protein coupled receptor 35 (Homo sapiens) (UniProt Q9HC97). As to the kind of experiment: inhibition of zaprinast-stimulated GPR35 beta-arrestin translocation – imaging, U2OS, beta-arrestin-GFP, zaprinast agonist, primary screen (AID 2058). The following applies: zaprinast antagonism, at 10 µM, stronger effect = higher value.
G-protein coupled receptor 35 (Homo sapiens), sequence (Q9HC97 whole entry, looked up): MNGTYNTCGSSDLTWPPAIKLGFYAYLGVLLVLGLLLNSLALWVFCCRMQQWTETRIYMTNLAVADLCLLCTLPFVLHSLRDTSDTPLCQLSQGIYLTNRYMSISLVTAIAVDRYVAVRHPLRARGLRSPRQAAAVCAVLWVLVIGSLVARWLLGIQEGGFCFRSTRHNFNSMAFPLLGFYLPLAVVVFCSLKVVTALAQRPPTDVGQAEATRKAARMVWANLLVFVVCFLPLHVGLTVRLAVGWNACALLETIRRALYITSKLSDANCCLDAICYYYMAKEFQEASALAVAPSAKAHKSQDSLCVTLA
With `CC1=C(C(=O)Nc2ccccc2C(=O)N2CCC(C)CC2)SCCO1`, the inhibition was -12.3%.

Take `O=C(CCCN1C(=O)/C(=C/c2ccccc2)SC1=S)Nc1cccc(O)c1`: the inhibition was -8.3%.

Turning to `CCOC(=O)/C=C(C)\C=C\c1c[nH]c2ccccc12`, the inhibition is -3.8%. The value for `CCN(CC)c1ccc(/C=C2\SC(=O)N(C(C)C)C2=O)o1` was 102% (active); that for `O=c1ccc2cc3c4c(c2o1)CCCN4CCC3` was 22.1%. The value for `CCC1CCCCN1S(=O)(=O)c1ccc(NC(=O)c2ccncc2)cc1` (stereo not given) was -21.5%.

In the case of `Cc1nn(C(C)C(=O)NCCc2ccco2)c(=O)c2nn(-c3ccccc3)c(C)c12` (stereo not given), the inhibition is -4%. The value for `CC(=O)c1ccc(NC(=O)CCCN2C(=O)/C(=C/C(C)=C/c3ccccc3)SC2=S)cc1` was 19.4%; that for `CCN1C(=O)/C(=C/C=C2\N(CC)c3cc(S(=O)(=O)N(C)C)ccc3N2c2ccccc2)SC1=S` was 62% (active); that for `CC1Cc2ccccc2N1C(=O)c1cccnc1` (stereo not given) was 20.2%. In the case of `COc1ccc(OC)c(N(CC(=O)Nc2ccc3c(c2)OCCO3)S(C)(=O)=O)c1` it was -8.2%; in that of `O=C(Nc1ccccn1)C1(c2ccccc2)CCCC1`, 3%. The value for `Cn1c(SCc2ccc(Br)cc2)nc2c(c1=O)SCC2` was -9.1%. Turning to `Cc1ccc(NC(=O)C(C)Sc2nnc(-c3cccnc3)n2-c2ccccc2)cc1` (stereo not given), the inhibition is -0.8%. In the case of `CCc1ccc2[nH]c(=O)c(CN(CCN3CCOCC3)C(=O)Nc3ccccc3F)cc2c1`, the inhibition was 8.5%. Regarding `Nc1nonc1-n1nnc(C(=O)N/N=C/c2ccc(OCc3ccc(F)cc3)cc2)c1COc1ccccc1`, the inhibition is 5.9%. The value for `CN1CC=C2C(C#N)=C(N)C(C#N)(C#N)[C@H](c3ccoc3)[C@H]2C1` was 74.6% (active). The value for `COc1ccc(/C=C2\SC(=S)N(CCC(=O)N3CCCCC3)C2=O)cc1` was 1.2%; that for `CN(C(=O)COC(=O)c1ccccc1NC(=O)c1ccco1)C1CCS(=O)(=O)C1` (stereo not given) was 29.1%.

Take `CCCC1C2CN(C(C)=O)CC=C2C(C#N)=C(N)C1(C#N)C#N` (stereo not given): the inhibition is 8.7%. With `Nc1ccc(S(=O)(=O)NC(Cc2ccccc2)C(=O)O)cc1` (stereo not given), the inhibition was -10.2%. As for `Nc1c(C(=O)Nc2nccs2)sc2nc(-c3cccs3)cc(C(F)(F)F)c12`, the inhibition was 14.2%.

For `Cc1cc(-c2nn(-c3ccccc3F)cc2CN2CCC(O)CC2)c(C)s1`, the inhibition is -0.9%. In the case of `O=C(CCN1C(=O)/C(=C/c2ccc(Cl)cc2)SC1=S)Nc1ccc(C(=O)O)cc1` it was 6.4%; in that of `CN(C)C=NC(=O)c1ccc(N2CCN(c3ncc(C(F)(F)F)cc3Cl)CC2)cc1`, 14.6%; in that of `Cc1cccc(Cc2cnc(N3C(=N)SC(C)C3=O)s2)c1` (stereo not given), -5.2%. In the case of `COc1ccc(/C=c2\s/c(=C/C(=O)c3ccc(C)cc3)[nH]c2=O)cc1OC` it was 8.2%. Turning to `O=[N+]([O-])c1c(Nc2ccc(O)cc2)cc(Cl)c2nonc12`, the inhibition was 72.1% (active). In the case of `CCCCC[C@H]1CN(CCCC)C(=O)[C@@H]1CC(=O)NCc1ccc(OC)cc1` it was 8.5%. In the case of `CCN1/C(=C/C=C/C=C/c2sc3ccccc3[n+]2CC)Sc2ccccc21` it was 58.9%. In the case of `COc1cc(C2C3CN(C)CC=C3C(C#N)=C(N)C2(C#N)C#N)ccc1OC(C)C` (stereo not given) it was 16.1%; in that of `O=C1CCCN2N=C(SCC(=O)Nc3ccccc3C(F)(F)F)SC2=N1`, 1.9%.

As for `Cc1nc(N2CCCCC2)c2c(C)c(C(=O)Nc3cccc(C(F)(F)F)c3)sc2n1`, the inhibition was 14.1%.

For the compound `O=C(NCCN1CCOCC1)c1c[nH]c2ccc(S(=O)(=O)N3CCOCC3)cc2c1=O`, the inhibition is 3%. In the case of `COc1ccccc1/C=C/C(=C1/C(=O)N(c2ccccc2)N=C1C)c1ccc(C)cc1` it was -2%; in that of `CCN1CC=C2C(C#N)=C(N)C(C#N)(C#N)[C@H](c3cccc(OC)c3OC)[C@H]2C1`, 100% (active). Take `C(/C=C/C=C/Nc1ccccc1)=Nc1ccccc1`: the inhibition was 90.5% (active). The value for `O=C(CCN1C(=O)c2ccncc2C1=O)Nc1ccc(F)cc1` was 3.7%; that for `COc1ccc(/C=C2\Cc3ccccc3C2=O)cc1OC` was 10.6%; that for `N=C1/C(=C\c2ccc(-c3cccc(Cl)c3)o2)C(=O)N=C2SC=C(c3ccccc3)N12` was -1.6%.

`CC(C)(C)c1ccc(/C=C2\CCn3c2nc2cc(C(=O)O)ccc2c3=O)cc1`: the inhibition is 17.9%. In the case of `CCOc1ccccc1/C=N/NC(=O)Cc1csc(Nc2cccc(C(F)(F)F)c2)n1` it was 20%; in that of `CCCCOc1ccc(C2C3CN(C(=O)OCC)CC=C3C(C#N)=C(N)C2(C#N)C#N)cc1OC` (stereo not given), -1.9%. On to `CC1=CC(C)(C)N(C)C(=O)N1c1ccc(Cl)cc1`, for which the inhibition is 20.7%. The value for `COc1ccc(-c2nnn(CC(=O)N(CCCO)C(C(=O)NC3CCCC3)c3ccc(F)cc3)n2)cc1` (stereo not given) was 4%.

`CCc1ccccc1NC(=O)c1cccc(NC(=O)/C=C/c2ccco2)c1`: the inhibition was 10.4%. The value for `COc1ccc(S(=O)(=O)N2CCN(c3ccccn3)CC2)cc1OC` was 2.6%; that for `CC(C)CCN1CCNC(=O)C1CC(=O)NCCCN1CCOCC1` (stereo not given) was -0.8%; that for `O=C(NC(c1ccccc1)c1ccccc1)c1ccc(CO)cc1` was 7%. The value for `O=C(/C=C/c1ccc2ccccc2n1)c1cc(Cl)ccc1O` was 7.6%; that for `COc1ccc2cc3cc(C(=O)N4CCN(c5ccccc5)CC4)oc3nc2c1` was 6%.

For `COc1ccc(-c2nc(-c3cccc(C)c3)nc(Cl)c2C#N)cc1`, the inhibition was 13.1%. The value for `C=CCSc1n[nH]c(-c2cccs2)n1` was 13.6%; that for `Cc1cc(-c2nn(-c3ccccc3F)cc2CN2CCCC(CO)C2)c(C)s1` (stereo not given) was 19.6%; that for `O=C1/C(=C\c2cc([N+](=O)[O-])ccc2O)SC(=S)N1Cc1ccc(Cl)cc1` was 61.1% (active). Consider `CC(=O)Nc1ccc(C(=O)/C=C/c2ccco2)cc1`, for which the inhibition was -4.1%. In the case of `COc1ccc(-n2c(C)nnc2SCC(=O)N2CCOCC2)cc1` it was -0.9%.

As for `CCc1ccc(/C=C2/SC(=S)N(CCC(=O)Nc3cccc(C(=O)O)c3)C2=O)cc1`, the inhibition was -9.9%.

As to `CCN(c1ccccc1)S(=O)(=O)c1ccc(Cl)c(NC(=O)CSc2n[nH]c(N)n2)c1`, the inhibition was 0.7%. In the case of `Cc1ccc(-c2nnc(N3CC(C)OC(C)C3)c3ccccc23)cc1` (stereo not given) it was 13.6%; in that of `CCC(NC(=S)NC1CCCCC1)c1ccccc1` (stereo not given), -4.4%. The value for `CCOC(=O)CC1C(=O)NCCN1c1nc2c(C)cccn2c(=O)c1/C=C1\SC(=S)N(CC(C)C)C1=O` (stereo not given) was 58.9% (active). In the case of `Cc1ccc(-c2nc3ncccc3n2O)cc1` it was 2.4%; in that of `O=C(Nc1ccnn1C1CCN(Cc2ccc(OC(F)F)cc2)CC1)C1CCCC1`, 9.2%. For `Cc1oc(-c2ccc(Cl)cc2)nc1CS(=O)CC(=O)NCCCN(C)C1CCCCC1` (stereo not given), the inhibition is -9.6%. The value for `Cc1ccc(C)c2c1[nH]c1ccccc12` was 15.5%.

`O=C(CCS(=O)(=O)c1ccc(Br)cc1)NCCc1ccccc1`: the inhibition was -8.4%. With `CCOC(=O)C1=C(O)c2ccccc2C(=O)/C1=C\c1ccc(CC)cc1`, the inhibition is 31.1%. The value for `CC[n+]1ccc(/C=C/c2ccc(N(C)C)cc2)c2ccccc21` was 103% (active); that for `COc1ccccc1N=Nc1ccc(N)c(C)c1` was 5.6%. The value for `COc1ccc(S(=O)(=O)N2CCOC2CNC(=O)C(=O)NCCc2c[nH]c3ccccc23)cc1` (stereo not given) was 4.5%. The value for `CC(C)CC(NS(=O)(=O)OCC(Cl)(Cl)Cl)c1ccccc1` (stereo not given) was 6.5%; that for `N#CC1=C(N)C(C#N)(C#N)[C@H](c2ccoc2)[C@H]2CN(Cc3ccccc3)CC=C12` was 9.6%; that for `CC1=CC(=C(C#N)c2nc3ccccc3s2)C=C(C)N1CC1CCCO1` (stereo not given) was 3.3%. As for `CN(C)c1ccc(/C=C/C(=O)c2ccccc2O)cc1`, the inhibition was 21.4%. Regarding `O=C1c2ccc([N+](=O)[O-])cc2NC(c2ccco2)N1/N=C/c1ccco1` (stereo not given), the inhibition is -4.6%.

Regarding `CCN(CC)c1ccc2c(C)c(Cl)c(=O)oc2c1`, the inhibition was 8.4%. The value for `C=CCN1C=CC(=CC=C(C#N)C#N)C=C1` was 29.6%. In the case of `Cc1ccc(N/C(N)=N/c2nc(CSc3ccccn3)cc(=O)[nH]2)c(C)c1` it was 2.7%. In the case of `CSc1ccc(-c2sc(Nc3ccccc3)n[n+]2-c2ccc(F)cc2)cc1`, the inhibition is -7.7%. As for `O=C(Nc1ccc(C2=NCCN2)cc1)c1ccc(C(=O)Nc2ccc(C3=NCCN3)cc2)c(Cl)c1`, the inhibition was 101% (active). Take `CCN1CC=C2C(C#N)=C(N)C(C#N)(C#N)C(CCc3ccccc3)C2C1` (stereo not given): the inhibition was 90.4% (active). In the case of `COCCNC(=O)CSc1nc2ccc(N3CCOCC3)cc2c(=O)n1CCc1ccccc1` it was -7.7%; in that of `COc1cc(/C=N/O)cc(Cl)c1OC`, 1.8%; in that of `COc1cc(C(=O)Nc2ccc(C(N)=O)cc2)c([N+](=O)[O-])cc1OC`, 3%. `O=C(COC(=O)Cn1cnc2ccccc2c1=O)Nc1cc(Cl)ccc1[N+](=O)[O-]`: the inhibition was -6.5%. The value for `COc1cccc(N2C(=O)CC(NNC(=O)c3cccs3)C2=O)c1` (stereo not given) was -15.4%; that for `Clc1ccc(Cn2ncc3c(N4CCCC4)ncnc32)cc1` was -11.9%; that for `O=C(CCc1nnc2n(Cc3ccc(F)cc3)c(=O)c3ccccc3n12)NCCCN1CCOCC1` was -5.8%. In the case of `NNC(=O)c1oc2nc(-c3cccs3)cc(-c3ccco3)c2c1N` it was -11.1%.

For the compound `COc1ccccc1N1CCN(CCCn2c(=S)[nH]c3ccccc3c2=O)CC1`, the inhibition is -1.1%. For the compound `CCn1cnc2cc(NCc3ccc(OC)cc3)ccc21`, the inhibition was -12.4%. In the case of `Cc1ccc(C2C3CN(C(C)C)CC=C3C(C#N)=C(N)C2(C#N)C#N)cc1` (stereo not given) it was 100% (active); in that of `CC(NS(=O)(=O)OCC(Cl)(Cl)Cl)c1ccc(Br)cc1` (stereo not given), 2.8%.

On to `Cc1ccccc1Nc1nnc(SCC(=O)NCc2cccs2)s1`, for which the inhibition is 0%.

What is called inhibition is the drop in the measured response relative to a control, in per cent.
